# Measured values as given in PubChem BioAssay (NCATS).
# Records with an inconclusive call do not appear. Entries that show only a call come without a potency. A number with no mark means an inactive call. Activity calls are given as the source filed them. The call rests on the fitted dose curve; in most records, active means well fitted curve in the direction sought with a large enough effect; inconclusive means small, poorly fitted or top-dose-only effect, or another doubt; inactive means no such curve, though single readings can be large; an effect the other way counts as inactive or inconclusive.
# Experiments:
# [1] = target: Cellular tumor antigen p53 (Homo sapiens) (UniProt P04637); assay: Primary qHTS for small molecule compounds that upregulate eGFP-tagged delta133p53alpha (in N-terminal) cells. (AID 2060322); settings: NCI-H358 eGFP-delta133p53alpha fluorescence, 24 h; activation: active compounds read high; further: nearly all actives have a fitted effect of over 75% in size; further: potency means the concentration at half of the fitted maximal effect;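 on activation: cells pre-induced with doxycycline then dosed without doxycycline; series mostly up to about 56 µM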
# In short: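 NCI-H358 cells pre-induced 24 h with 10 ng/ml doxycycline for eGFP-delta133p53alpha, plated dox-free and exposed 24 h at 37C to titrated compounds. Fixed, Hoechst-stained; gated GFP peak intensity by laser scanning cytometry, normalized to DMSO (0%) and 57.5 uM 5-azacytidine (100%).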
# [2] = target: Aldehyde dehydrogenase, mitochondrial (Homo sapiens) (UniProt P05091); assay: qHTS for Inhibitors of the Aldehyde Dehydrogenase Family (ALDH2) Primary screen (AID 2061308); further: nearly all actives have a fitted effect of over 55% in size
# [3] = target: Retinaldehyde dehydrogenase 3 (Homo sapiens) (UniProt P47895); assay: qHTS for Inhibitors of the Aldehyde Dehydrogenase Family (ALDH1A3) Primary screen (AID 2061315)
# Cellular tumor antigen p53 (Homo sapiens), sequence (P04637 whole entry, looked up): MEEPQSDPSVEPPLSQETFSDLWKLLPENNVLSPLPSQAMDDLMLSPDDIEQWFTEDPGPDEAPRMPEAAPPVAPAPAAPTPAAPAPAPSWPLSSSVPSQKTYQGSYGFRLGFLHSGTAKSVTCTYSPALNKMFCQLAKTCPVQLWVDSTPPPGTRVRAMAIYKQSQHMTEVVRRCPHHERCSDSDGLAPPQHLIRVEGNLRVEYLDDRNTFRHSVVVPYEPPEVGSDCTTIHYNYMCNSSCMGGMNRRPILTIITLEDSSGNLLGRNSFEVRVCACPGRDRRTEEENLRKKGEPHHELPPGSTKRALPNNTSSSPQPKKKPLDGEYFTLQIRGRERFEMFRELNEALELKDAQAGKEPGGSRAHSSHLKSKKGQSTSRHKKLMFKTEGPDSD
SMILES,activation [1],Potency [2],Potency [3],Potency [1]
CCOC(=O)CCNc1cc(N2CCc3ccccc3CC2)nc(-c2cccnc2)n1,7%,inactive,inactive,–
C/C=C(\C)C(=O)OCC1OC(OC2OC(COC(=O)/C(C)=C/C)C(OC3OC(CO)C(OC(=O)/C(C)=C/C)C(OC(=O)/C(C)=C/C)C3O)C(O)C2O)C(O)C(O)C1OC1OC(CO)C(OC(=O)/C(C)=C/C)C(OC(=O)/C(C)=C/C)C1O (configuration not stated),-19.8%,inactive,inactive,–
C[C@@H]1O[C@@H](O[C@H]2CC[C@@]3(C)C(CC[C@]4(C)C3CC=C3[C@@H]5CC(C)(C)CC[C@]5(C(=O)O[C@@H]5O[C@H](CO)[C@@H](O)[C@H](O)[C@H]5O)CC[C@]34C)[C@]2(C)CO)[C@H](O)[C@H](O[C@@H]2O[C@H](CO)[C@@H](O)[C@H](O)[C@H]2O)[C@H]1O (some centres not stated),-6.11%,inactive,inactive,–
C=C1CC2C3(C)C=CC(=O)OC(C)(C)C3CC(OC(C)=O)C2(C)C2C(=O)OC(C)C(=O)C12C (configuration not stated),15.3%,inactive,inactive,–
COc1cc(C)c(C(=O)O[C@H]2[C@@H](O)[C@H](n3ccc(=O)[nH]c3=O)O[C@@H]2CO)c(OC)c1,-3.05%,inactive,inactive,–
CC1(C)OC[C@H](NC(=O)Nc2ccc(Br)cc2Br)[C@H](c2ccccc2)O1,–,inactive,inactive,19 µM (active)
CC1=CC(=O)[C@]2(O[C@@H]3O[C@@H](C)[C@H](O)[C@@H](O)[C@H]3O)C=CO[C@@H](O[C@@H]3O[C@H](CO)[C@@H](O)[C@H](O)[C@H]3O)[C@H]12,-18.3%,inactive,inactive,–
C=C(C)C1=C[C@@]2(C)C(=CC1=O)CC[C@@H](O)[C@@H]2C,22.1%,inactive,inactive,–
C=C1CCC[C@]2(C)CC[C@@](O)(C(=C)C(=O)O)C[C@@H]12,24.1%,inactive,inactive,–
C[C@@H](Cc1cc2c(c(C(N)=O)c1)N(CCCO)CC2)NCCOc1ccccc1OCC(F)(F)F,13.7%,inactive,inactive,–
O=C(NC[C@H]1CN(c2ccc(N3CCOCC3=O)cc2)C(=O)O1)c1ccc(Cl)s1,5.25%,inactive,inactive,–
CC1(C)CC[C@]2(C(=O)O[C@@H]3O[C@H](CO)[C@@H](O)[C@H](O)[C@H]3O)CC[C@]3(C)C(=CCC4[C@@]5(C)CC[C@H](O[C@H]6O[C@H](CO)[C@@H](O)[C@H](O[C@@H]7O[C@H](CO)[C@@H](O)[C@H](O)[C@H]7O)[C@H]6O)C(C)(C)C5CC[C@]43C)[C@@H]2C1 (some centres not stated),15.3%,inactive,inactive,–
O=C(O)Cc1ccccc1Oc1ccc(Cl)cc1Cl,-3.35%,inactive,inactive,–
O=C(OCC1OC(Oc2ccc(O)cc2COC(=O)C2(O)C(O)CCC(=O)C2OC(=O)C2C=CCC2)C(OC(=O)C2C=CCC2)C(O)C1O)C1C=CCC1 (configuration not stated),-3.05%,inactive,inactive,–
CCCOC(c1cc2nccc(C(=O)O)c2[nH]1)c1ccccc1Cl (configuration not stated),0.333%,inactive,inactive,–
C=C1CCC2C(C)(C)CCC[C@]2(C)[C@H]1CC/C(C)=C/C(=O)O (some centres not stated),-3.82%,inactive,inactive,–
CC(=O)OC1C(OC(=O)c2ccccc2)C2C(=C(C)CCC2(C)C)C23CCC(C)(C2)C(=O)CC13 (configuration not stated),-13%,inactive,inactive,–
CC(=O)NCCCCn1c2c(c3ccccc31)C(=O)NCC2,-13.4%,inactive,inactive,–
CC(=O)O[C@H]1C[C@@H](O)C(C)(C)C2C[C@@H](OC(C)=O)[C@]3(C)C(CC[C@@]4(C)[C@H](c5ccoc5)OC(=O)[C@H]5O[C@]543)[C@]21C (some centres not stated),11.6%,inactive,inactive,–
CC[C@H]1OC(=O)[C@H](C)[C@@H](O[C@H]2C[C@@](C)(OC)[C@@H](O)[C@H](C)O2)[C@H](C)[C@@H](O[C@H]2O[C@H](C)C[C@H](N(C)C)[C@H]2O)[C@](C)(O)C[C@@H](C)C(=O)[C@H](C)[C@@H](O)[C@]1(C)O,9.67%,inactive,inactive,–
CC(=O)OC12CC(C)C(O)C1/C=C(/COC1OC(CO)C(O)C(O)C1O)CCC1C(/C=C(\C)C2=O)C1(C)C (configuration not stated),-9.16%,inactive,inactive,–
NC[C@H]1CCC[C@@H](CNC(=O)[C@@H](Cc2c[nH]c3ccccc23)NC(=O)N2CCC3(C=Cc4ccccc43)CC2)C1,3%,inactive,inactive,–
Cc1nc(NC(=O)N2CCCC2C(N)=O)sc1-c1csc(C(C)(C)C)n1 (configuration not stated),16.1%,inactive,inactive,–
CCC(CC)n1ccc2c(C(=O)NCc3c(C)cc(C)[nH]c3=O)cc(C#N)cc21,-3.35%,inactive,inactive,–
O=C(OCc1cccc(O)c1O[C@@H]1O[C@H](CO)[C@@H](O)[C@H](O)[C@H]1O)C1(O)C(=O)C2C=CC1C1C=CC(=O)C(O)(C(=O)OCc3cccc(O)c3O[C@@H]3O[C@H](CO)[C@@H](O)[C@H](O)[C@H]3O)C21 (some centres not stated),-29.8%,inactive,inactive,–

SMILES,activation [1],Potency [2],Potency [3],Potency [1]
C/C1=C\CC[C@H](C)CCO[C@@H]2O[C@H](CO[C@@H]3OC[C@](O)(COC1=O)[C@H]3O)[C@@H](O)[C@H](O)[C@H]2O,18.8%,inactive,inactive,–
C[C@@H]1O[C@@H](O[C@H]2[C@H](O[C@H]3[C@H](O[C@H]4CC[C@@]5(C)C(CC[C@]6(C)C5CC=C5[C@@H]7CC(C)(C)C[C@@H](O)[C@]7(C)CC[C@]56C)C4(C)C)O[C@H](C(=O)O)[C@@H](O)[C@@H]3O)O[C@H](C(=O)O)[C@H](O)[C@@H]2O)[C@H](O)[C@H](O)[C@H]1O (some centres not stated),-16.8%,inactive,inactive,–
C=C1/C(=C/C=C2\CCC[C@]3(C)[C@@H]([C@@H](C)OCCC(O)(CC)CC)CC[C@@H]23)C[C@@H](O)C[C@@H]1O,-5%,inactive,inactive,–
CC(=O)N1CCN(NC(=O)c2ccc(F)cc2)CC1,-2.39%,inactive,inactive,–
CC(C)C(=O)O[C@@H]1[C@@H](O)[C@@H](O[C@H]2O[C@H](CO)[C@@H](O)[C@H](O)[C@H]2O)O[C@H](CO)[C@H]1O,3.82%,inactive,inactive,–
COc1cc2c(c(O)c1OC/C=C(\C)CC/C=C(/C)CCC=C(C)C)CN(C(CCC(=O)O)C(=O)O)C2=O (configuration not stated),-30.5%,inactive,inactive,–
CC(C)CC(c1c(O)c(C=O)c(O)c(C=O)c1O)C1CCC(C)(O)C2CC(C(C)(C)O)CCC12C (configuration not stated),22.3%,inactive,inactive,–
CC1(C)S[C@@H]2[C@H](NC(=O)[C@H](N)c3ccc(O)cc3)C(=O)N2[C@H]1C(=O)O,-5%,inactive,inactive,–
C/C(=C/CO)CC[C@H]1[C@]2(C)C[C@H](O)CC(C)(C)[C@H]2CC[C@]1(C)O,-9.92%,inactive,inactive,–
C=C1CC23CC1CCC2C12OC(=O)C(C)(C(O)CC1O)C2C3C(=O)O (configuration not stated),-7.14%,inactive,inactive,–
CC(C)(O)C1CC=C(C(=O)OC[C@H]2O[C@@H](OC(=O)C3=CCC(C(C)(C)O)CC3)[C@H](O)[C@@H](O)[C@@H]2O)CC1 (some centres not stated),-8.4%,inactive,inactive,–
O=C(O[C@H]1[C@@H]2C[C@@H]3OC[C@@](O)([C@H]2[C@H](O[C@@H]2O[C@H](CO)[C@@H](O)[C@H](O)[C@H]2O)O3)[C@@H]1O)c1ccccc1,5.36%,inactive,inactive,–
C=C(C(=O)O)C1CCC2(C)CCC(O)C(C)(O)C2C1 (configuration not stated),8.04%,inactive,inactive,–
C=C1CC2[C@@]3(C)C=CC(=O)C(C)(C)C3=C(O)C(=O)[C@@]2(C)C2(C(=O)OC)C(=O)C(C)OC(=O)[C@@]12C (some centres not stated),-3.82%,inactive,inactive,–
O=C(O)CCc1cc2ccoc2cc1O[C@@H]1O[C@H](CO[C@@H]2OC[C@](O)(CO)[C@H]2O)[C@@H](O)[C@H](O)[C@H]1O,-11.5%,inactive,inactive,–
O=[N+]([O-])c1cccc2[nH]c(CNc3nc(N4CCOCC4)nc4c3ncn4-c3ccsc3)nc12,–,inactive,inactive,0.301 µM (active)
COC1=Cc2c(nc3n(c2=O)C(C)C(=O)NC3(O)C(C)C)OC=C1 (configuration not stated),-17.6%,inactive,inactive,–
C=CC1(C)C=C2CC[C@H]3[C@@](C)(C(=O)O)CCC[C@]3(C)C2CC1 (some centres not stated),-0.763%,inactive,inactive,–
O=C(O[C@@H]1O[C@H](CO)[C@@H](O)[C@H](O)[C@H]1O)c1c(O)cc(O)cc1/C=C/c1ccccc1,-23.7%,inactive,inactive,–
C=C[C@@H]1[C@H](O[C@@H]2O[C@H](CO)[C@@H](O)[C@H](O)[C@H]2O)OC=C(C(=O)O)[C@H]1CCOC(=O)/C=C/c1ccc(O)c(O)c1,-7.63%,inactive,inactive,–
COc1ncc2cc(C(=O)Nc3cc(C(=O)NCc4cccc(Cl)c4)ccc3Cl)c(=O)[nH]c2n1,–,inactive,inactive,2.69 µM (active)
CCN1CCN(Cc2ccc(-c3cc4c(NC(C)c5ccccc5)ncnc4[nH]3)cc2)CC1 (configuration not stated),–,inactive,inactive,26.9 µM (active)
CC1CCCCN1S(=O)(=O)c1ccc(N2CCCC2=O)cc1 (configuration not stated),2.86%,inactive,inactive,–
C=C(C(=O)O)C1CCC2(C)CCC(O)C(=C)C2C1 (configuration not stated),9.82%,inactive,inactive,–
